Shown is part of a subset that was picked to be rich in hits.
Pf Dd2 inh: blocks in vitro growth of P. falciparum Dd2. P. falciparum Dd2 growth, SYBR Green, 72 h. Potency, µM (highest dose often 28.9 µM), inactives show at the highest dose activity, negative = inhibition, usual class: inhibitors. actives 4.3% (n = 120,000); active means well fitted inhibition curve with a large enough effect;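 further: plate controls were DMSO vehicle for no effect and reference drug for full effect; nearly all actives have a fitted effect of over 65% in size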
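Readout: SYBR Green fluorescence, 485 nm excitation, 535 nm emission, after ~16 h lysis at 37C. Before that, Dd2-infected red cells (2.5% hematocrit) grew 72 h with compound, 29 uM top final concentration.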
Active calls of the source: *; i = inactive; [ ] = dose if it differs, or a comment. Potency means the concentration at half of the fitted maximal effect.

SMILES	Pf Dd2 inh
C[C@]1(CO)[C@H]2Cc3sc(NC(=O)c4cccs4)nc3[C@@H](CC(=O)NCc3cccnc3)[C@]2(C)CC[C@H]1O	i
O=C(NCCc1c[nH]c2ccc(F)cc12)C1CC(=O)N(c2n[nH]c3ccccc23)C1 (stereo unspecified)	i
COc1cccc(-c2nc(N3CCOCC3)cc3c2CN(CC(F)(F)F)C3=O)c1OC	-1%[44.1 µM]
CCN(CC)CCOC(=O)c1ccc(NC(=O)c2cc3c(=O)n(CC)c4ccccc4c3s2)cc1	0.79µM*
CCC(=O)NCC1Cn2cccc2C(=O)N1Cc1ccccc1 (stereo unspecified)	-4%
CCc1ccc(S(=O)(=O)c2c(C(=O)c3ccc(C)c(C)c3)cnc3ccccc23)cc1	4µM*
CCC(=O)N1CCC(N2CC(OCC3CC3)C23CCOCC3)CC1 (stereo unspecified)	i
Cc1ccc2c(c1)C(C)(c1ccccc1)CC(C)(C)N2C(=O)c1ccc(F)cc1 (stereo unspecified)	5.6µM*
O[C@H]1[C@H](NCc2ccncc2)[C@H]2CO[C@H](O2)[C@@H]1N1CCC(Cc2ccccc2)CC1	i
COc1cccc(-c2cc3c(=O)n(CCNC(=O)c4cc5ccccc5[nH]4)ccn3n2)c1	i
Cc1cccc(C)c1-n1ncc(C(=O)NCc2ccc3c(c2)OCO3)c1C1CCN(C(=O)OC(C)(C)C)CC1	-31%
C[C@@H]1C(=O)O[C@H]2[C@H]1CC[C@@]1(C)Cc3sc(NC(=O)CN(C)C)nc3[C@@H](C)[C@H]21	-44%[44.1 µM]
O=C(c1ccccn1)N1CC(Oc2ccc(F)cc2F)C1	3%
CCn1cc(C(=O)NCc2ccccc2OC)c(=O)c2cc(S(=O)(=O)N3CCCCC3)ccc21	10µM*
CCOc1ccccc1NC(=O)c1c(NCc2ccc(OC)c(OC)c2OC)sc2c1CCC(C)C2 (stereo unspecified)	i
COc1cc(OC)cc(-c2nc3nc(C)c(CCC(=O)Nc4cc(C)cc(C)c4)c(C)n3n2)c1	8.9µM*
Cc1ccc(-c2cc3c(=O)n(CCNC(=O)c4ccc5c(c4)OCO5)ccn3n2)cc1C	8%
FC(F)(F)c1ccc(N2C3CCC2CN(Cc2ccc(-c4cncnc4)cc2)C3)cc1	-20%
CN1C(=O)C(c2ccccc2)CC12CCN(C(=O)C1CCC(O)CC1)CC2 (stereo unspecified)	-12%
CN1CCC(OC2CCN(C(=O)c3ccc(Cl)s3)CC2)CC1	-24%
CN(C)c1cc(N2CCCC(NS(C)(=O)=O)C2)ncn1 (stereo unspecified)	42%[5.79 µM]
C[C@@H](NCc1ccc(F)cc1)c1onc(-c2ccc(Cl)cc2)c1C(=O)O	15%[44.1 µM]
CCCN(CC1CCOC1)C(=O)NCCC(C)C (stereo unspecified)	20%[5.79 µM]
CN1C(=O)c2cccn2CC1CNC(=O)CCc1ccccc1 (stereo unspecified)	-5%
COc1ccc(C(=O)NCC2Cn3cccc3C(=O)N2Cc2ccccc2)cn1 (stereo unspecified)	-25%
SMILES	Pf Dd2 inh
Cc1ccc(CN2CC[C@@H]3[C@H]2C(=O)NC[C@H](CCC(=O)NCc2cccs2)N3C)cc1	4%
O=C(NCc1c[nH]c2ncccc12)c1cccc2[nH]ccc12	-21%[44.1 µM]
Cc1noc2ncnc(N3CCCC(C(=O)NCCC(C)C)C3)c12 (stereo unspecified)	-15%
Cc1ccc(S(=O)(=O)c2nnn3c2nc(N2CCC(C)CC2)c2cc(Cl)ccc23)cc1C	11µM*
Cc1cccc(-n2nnnc2S(C)(=O)=O)c1	11µM*
O=C(c1cccc(Cl)c1)N1CCC(N2CC3CCCN3C2=O)CC1 (stereo unspecified)	20%
COC[C@@H]1CN(S(=O)(=O)c2ccc(C)cc2)C[C@H]1c1ccncc1	-17%
O=c1cc(C2CC(NC3CCC4(CCNCC4)CC3)C2)nc(C2CC2)[nH]1 (stereo unspecified)	2%
COc1ccc(CNC(=O)N2CC(c3nc(CCOCC4CCOCC4)no3)C2)cc1	-15%
O=C(C1CCOCC1)N1CCN(C(=O)N2CC3CC(C2)[C@H]2CCCC(=O)N2C3)CC1 (stereo partly specified)	i
Cc1ccc(-c2c3c(=O)n(C)c(=O)n(C)c3c3c(-c4cccc(C)c4)nc4ccccc4n23)cc1	i
COc1ccc(-c2nc(C)nc3c2CCN(C(=O)c2ccc(C)cc2)CC3)cc1	-19%
CC1=C[C@@H](CNCc2ccccn2)[C@H](C(C)C)C[C@H]1Cc1nnc(-c2ccccc2F)o1	3.2µM*
Cc1cc(C)c(NC(=O)Cn2cccc2-c2nc(-c3ccc4c(c3)OCO4)no2)c(C)c1	11%
CC1CCN([C@@H]2[C@H](O)[C@H](CO)O[C@@H]2CNC(=O)c2cccc(F)c2)CC1	-23%[44.1 µM]
CNC(=O)N1CCCC(Cc2ncc(C)n2C(C)C)C1 (stereo unspecified)	-12%
CCC1(CO)CCCN(CCCOc2ccc(C(N)=O)cc2)C1 (stereo unspecified)	-7%
O=C(c1ccc(Cl)s1)N1CCC2(COc3ncccc3S(=O)(=O)N2)C1 (stereo unspecified)	-15%
COc1cccc(NC(=O)Cn2cc(C(=O)c3ccc(C)cc3)c(=O)c3cc(OC)ccc32)c1	-19%
c1ccc(-c2nc(-c3cnccn3)no2)c(OC2CNC2)c1	-16%
CC(C)N1CCC(O)(c2csc(CN3CCOCC3)n2)CC1	16%[44.1 µM]
O=C1NC2(CN(Cc3ccccc3C(F)(F)F)C2)Oc2ccccc21	-14%
CN1CCN(c2nc3c(S(=O)(=O)c4ccccc4)nnn3c3ccsc23)CC1	11%
CN1CC2(CCN(C(=O)C3CC3)CC2)CC1C(=O)N1CCOCC1 (stereo unspecified)	6%
CCc1ccc(CNC(=O)c2ccc(CSc3nc4ccncc4n3Cc3ccc(OC)cc3)cc2)cc1	13µM*
SMILES	Pf Dd2 inh
COC(=O)C1=CN(CC(=O)NCc2ccc(OC)cc2)S(=O)(=O)N=C1C	23%
COc1ccc(-c2nc(C3CC3)nc3c2CCN(Cc2ccnn2C)CC3)cc1	-1%
CC(C)N1CC2CCC(C1)N2Cc1cccc(Cl)c1	-5%[44.1 µM]
O=C(NCc1cccs1)c1ccc2nccn2c1	18%[44.1 µM]
Cc1cccn2c(=O)c(C(=O)NCCc3ccc(Cl)cc3)cnc12	i
COc1cncc(Nc2ncc(-c3cccc(N(C)C)c3)c3c2OCC3)c1	7.1µM*
O=C(Cc1c[nH]c2ccccc12)NCC(=O)N1CCCCCNC(=O)CC1c1ccccc1 (stereo unspecified)	-17%
CCC(=O)C1=C(c2cccc([N+](=O)[O-])c2)N(C(=O)CC)n2c(nnc2-c2ccccc2)S1	1.1µM*
COc1ccc(Nc2cc(C(=O)NCCCN(C)C3CCCCC3)c3ccccc3n2)cc1	5.6µM*
c1ccc(OCc2noc(-c3ccc(NC4CCSC4)nc3)n2)cc1 (stereo unspecified)	10µM*
COc1ccc(S(=O)(=O)N(CC(=O)NCc2ccccc2)c2ccc(C)cc2)cc1OC	15%
CC(C)Cc1ccc(S(=O)(=O)N2CCCC(Cn3cnc4cccnc43)C2)cc1 (stereo unspecified)	-10%
CCN(CC)CCNC(=O)C1CCCN(c2nnc(C)c3c(C)n(-c4ccc(Cl)cc4)nc23)C1 (stereo unspecified)	11µM*
Cc1noc(C)c1CN1CCc2nc(C(=O)Nc3ccccc3)oc2CC1	i
CC(C)c1cc(C(=O)NCCc2nc(-c3cccnc3)no2)nc2ncnn12	4%
CCC1c2nccn2CCCN1C(=O)Cc1ccc(OC)cc1 (stereo unspecified)	7.1µM*
COc1ccc(-c2nn(-c3ccccc3)cc2CN2CCN(C)C(C)C2)c(F)c1 (stereo unspecified)	11µM*
COc1ccc(C(=O)N2CCC(n3cc(-c4nc(C(C)C)no4)nn3)C2)cc1F (stereo unspecified)	i

Source: PubChem BioAssay (National Center for Advancing Translational Sciences (NCATS))
